Measured values published in PubChem BioAssay.
Active and inactive are the calls of the source.

Tests used:
[1] = small molecules captured by biotinylated probe aFSTL3 – biochemical, small-molecule microarray, fluorescence 635/667, stem cell growth factor project, primary screen (AID 1064); settings: higher = more signal;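 further: measures binding of the biotinylated anti-FSTL3 antibody to printed compounds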
[2] = binders from COS7 lysate, DM2A8 probe, primary screen, torsin A project, cell lysate, small-molecule microarray, fluorescence 635/667 (AID 1065); settings: higher = more signal, COS7 lysate expressing mutant human TOR1A
[3] = small molecules captured by biotinylated probe aFGF2 – biochemical, small-molecule microarray, fluorescence 635/667, stem cell growth factor project, primary screen (AID 1067); settings: higher = more signal;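 further: measures binding of biotinylated aFGF2 protein to printed compounds on slides; z-score merges feature fluorescence and signal-to-noise across triplicate slides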
[4] = small molecules captured by biotinylated probe aFGF10 – biochemical, small-molecule microarray, fluorescence 635/667, stem cell growth factor project, primary screen (AID 1071); settings: higher = more signal;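 further: score merges 667 nm spot intensity and signal to noise from triplicate slides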
[5] = molecular target: Neurogenic locus notch homolog protein 2 (Homo sapiens) (UniProt Q04721); test: small molecules binding Notch2 protein – biochemical, small-molecule microarray, 635 nm fluorescence, stem cell growth factors, primary screen (AID 1073); settings: higher = more signal
Chain of Neurogenic locus notch homolog protein 2 (Homo sapiens) (Q04721 whole entry, looked up, canonical isoform): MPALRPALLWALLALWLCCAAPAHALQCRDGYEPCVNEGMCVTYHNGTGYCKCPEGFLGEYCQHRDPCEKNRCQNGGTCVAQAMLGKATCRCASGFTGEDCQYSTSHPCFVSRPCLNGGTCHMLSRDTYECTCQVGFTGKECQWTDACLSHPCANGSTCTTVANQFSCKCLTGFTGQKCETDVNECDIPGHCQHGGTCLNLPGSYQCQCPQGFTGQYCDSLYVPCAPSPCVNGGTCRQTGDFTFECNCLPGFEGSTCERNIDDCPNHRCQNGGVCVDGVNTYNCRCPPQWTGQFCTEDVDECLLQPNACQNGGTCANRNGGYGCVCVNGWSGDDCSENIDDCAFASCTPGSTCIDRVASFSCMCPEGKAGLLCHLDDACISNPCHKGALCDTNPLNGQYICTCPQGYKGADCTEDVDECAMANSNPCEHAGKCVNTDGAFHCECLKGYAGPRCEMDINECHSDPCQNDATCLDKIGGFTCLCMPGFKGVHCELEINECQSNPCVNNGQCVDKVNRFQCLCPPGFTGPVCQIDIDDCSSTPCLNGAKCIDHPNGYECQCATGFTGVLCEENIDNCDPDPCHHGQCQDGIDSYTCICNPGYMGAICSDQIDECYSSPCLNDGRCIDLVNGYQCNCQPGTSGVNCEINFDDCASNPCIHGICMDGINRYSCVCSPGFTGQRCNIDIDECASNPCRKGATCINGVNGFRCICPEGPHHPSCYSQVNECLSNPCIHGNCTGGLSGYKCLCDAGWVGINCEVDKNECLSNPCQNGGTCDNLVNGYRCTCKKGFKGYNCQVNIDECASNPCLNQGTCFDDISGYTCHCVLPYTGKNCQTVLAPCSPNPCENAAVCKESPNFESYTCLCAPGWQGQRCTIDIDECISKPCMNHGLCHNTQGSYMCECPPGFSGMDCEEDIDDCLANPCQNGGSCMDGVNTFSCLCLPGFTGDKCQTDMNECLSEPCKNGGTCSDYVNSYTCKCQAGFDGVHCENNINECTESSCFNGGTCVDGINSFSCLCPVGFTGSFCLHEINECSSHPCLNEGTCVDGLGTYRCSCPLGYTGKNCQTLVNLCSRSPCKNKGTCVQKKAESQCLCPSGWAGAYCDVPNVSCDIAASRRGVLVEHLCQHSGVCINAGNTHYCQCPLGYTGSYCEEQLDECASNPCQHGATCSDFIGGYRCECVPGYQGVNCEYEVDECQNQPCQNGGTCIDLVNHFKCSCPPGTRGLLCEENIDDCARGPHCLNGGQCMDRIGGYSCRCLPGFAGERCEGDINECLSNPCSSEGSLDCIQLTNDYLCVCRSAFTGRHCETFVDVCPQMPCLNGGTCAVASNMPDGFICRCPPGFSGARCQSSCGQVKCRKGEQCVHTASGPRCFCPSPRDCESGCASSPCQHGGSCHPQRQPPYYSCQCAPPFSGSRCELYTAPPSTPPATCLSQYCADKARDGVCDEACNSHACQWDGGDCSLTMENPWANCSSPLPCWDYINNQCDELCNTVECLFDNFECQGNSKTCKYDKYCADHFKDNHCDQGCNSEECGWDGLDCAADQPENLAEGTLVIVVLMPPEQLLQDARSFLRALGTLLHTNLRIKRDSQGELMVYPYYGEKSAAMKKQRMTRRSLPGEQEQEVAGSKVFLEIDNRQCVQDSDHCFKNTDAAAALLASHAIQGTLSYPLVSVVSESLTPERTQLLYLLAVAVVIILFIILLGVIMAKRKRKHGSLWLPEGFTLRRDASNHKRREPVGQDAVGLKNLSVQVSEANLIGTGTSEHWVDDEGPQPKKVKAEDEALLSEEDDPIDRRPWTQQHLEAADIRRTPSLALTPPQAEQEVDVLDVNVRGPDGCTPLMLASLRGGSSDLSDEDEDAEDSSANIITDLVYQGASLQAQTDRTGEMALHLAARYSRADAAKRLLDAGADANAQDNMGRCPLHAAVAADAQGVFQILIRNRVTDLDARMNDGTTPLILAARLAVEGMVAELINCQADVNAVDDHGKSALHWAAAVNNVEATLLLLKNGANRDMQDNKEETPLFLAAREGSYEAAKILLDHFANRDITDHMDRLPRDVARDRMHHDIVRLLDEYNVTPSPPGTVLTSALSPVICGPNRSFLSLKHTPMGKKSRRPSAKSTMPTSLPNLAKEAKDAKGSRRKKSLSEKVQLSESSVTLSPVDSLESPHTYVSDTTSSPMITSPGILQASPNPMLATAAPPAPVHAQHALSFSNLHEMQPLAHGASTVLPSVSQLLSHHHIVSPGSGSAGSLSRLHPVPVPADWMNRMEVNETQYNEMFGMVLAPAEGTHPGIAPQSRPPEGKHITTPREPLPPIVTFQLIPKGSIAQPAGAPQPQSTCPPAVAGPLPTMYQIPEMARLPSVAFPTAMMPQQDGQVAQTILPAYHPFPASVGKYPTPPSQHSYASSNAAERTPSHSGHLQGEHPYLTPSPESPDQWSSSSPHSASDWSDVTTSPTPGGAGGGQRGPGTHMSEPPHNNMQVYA

[6] = molecular target: Pro-neuregulin-1, membrane-bound isoform (Homo sapiens) (UniProt Q02297); test: small molecules binding neuregulin-1 protein – biochemical, small-molecule microarray, fluorescence 635/667, psychiatric disease protein project, primary screen (AID 1075); settings: NRG1 binding, 635 nm fluorescence, higher = more signal;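 further: score combines 667 nm spot fluorescence with signal to noise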
Chain of Pro-neuregulin-1, membrane-bound isoform (Homo sapiens) (Q02297 whole entry, looked up, the tested form may be a part, canonical isoform): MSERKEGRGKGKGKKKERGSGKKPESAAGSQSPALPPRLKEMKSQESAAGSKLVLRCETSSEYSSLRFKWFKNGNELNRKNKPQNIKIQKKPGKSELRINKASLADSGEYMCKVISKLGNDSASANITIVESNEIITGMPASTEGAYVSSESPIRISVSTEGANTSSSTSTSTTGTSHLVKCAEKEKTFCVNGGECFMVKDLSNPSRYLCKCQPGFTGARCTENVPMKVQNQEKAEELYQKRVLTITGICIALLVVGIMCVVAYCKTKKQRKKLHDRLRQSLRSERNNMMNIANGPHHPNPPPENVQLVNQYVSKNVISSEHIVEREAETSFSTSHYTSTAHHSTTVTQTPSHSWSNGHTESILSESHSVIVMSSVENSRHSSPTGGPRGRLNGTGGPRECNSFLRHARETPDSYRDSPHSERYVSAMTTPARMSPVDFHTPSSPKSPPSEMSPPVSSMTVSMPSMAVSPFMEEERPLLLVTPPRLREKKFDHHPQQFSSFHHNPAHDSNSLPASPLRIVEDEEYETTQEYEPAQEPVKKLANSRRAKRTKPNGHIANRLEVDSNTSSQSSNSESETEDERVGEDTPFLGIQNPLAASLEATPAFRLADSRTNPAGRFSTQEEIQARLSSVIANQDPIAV

[7] = tested on: Neuregulin-1 EGF-like domain; test: small molecules binding NRG1 EGF domain – biochemical, small-molecule microarray, 635 nm fluorescence, primary screen (AID 1081); settings: higher = more signal;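 further: binding of the protein to compounds printed on small-molecule microarray slides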
[8] = FRG1 expression reporter modulators in myotubes – cell-based, C2C12 myotubes, firefly/Renilla luciferase, luminescence, FRG1 inhibition for FSHD, primary screen (AID 1084); settings: FRG1 promoter luciferase, higher = more signal, called active from +8 up or from −8 down
[9] = small molecules captured by biotinylated probe aFST – biochemical, small-molecule microarray, fluorescence 635/667, stem cell growth factor project, primary screen (AID 1086); settings: higher = more signal;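 further: score merges 667 nm fluorescence with signal-to-noise of each printed compound spot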
[10] = binders of probe aHhip on microarray, primary screen, stem cell growth factor project, biochemical, small-molecule microarray, fluorescence 635/667 (AID 1087); settings: higher = more signal;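 further: score merges spot fluorescence at 667nm with spot signal to noise ratio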
[11] = tested on: PRMT1 (protein arginine N-methyltransferase 1); test: small molecules binding arginine methyltransferase PRMT1 – biochemical, small-molecule microarray, 635 nm fluorescence, primary screen (AID 1088); settings: higher = more signal;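 further: binding of Prmt1 protein to compounds spotted on small-molecule microarray slides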
[12] = growth effects on S. cerevisiae YJM789 – YJM789 clinical isolate, OD600, 24 h, basal, primary screen (AID 1089); settings: higher = more signal, called active from +8 up or from −8 down;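 further: growth of clinical yeast isolate S. cerevisiae YJM 789 seeded 1000 cells per well; test concentration not given here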
[13] = S. pombe growth modifiers, basal conditions – strain 972, OD600, 24 h, no modulator, primary screen (AID 1090);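 further: basal condition with compound alone and no growth modifier present; test concentration not given here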; settings: S. pombe 972 growth, higher = more signal, called active from +8 up or from −8 down
[14] = budding yeast growth modifiers under rapamycin – strain BY4716, OD600, 96 h, primary screen (AID 1091); further: test concentration not given here; settings: S. cerevisiae BY4716 + rapamycin, higher = more signal, called active from +8 up or from −8 down
[15] = molecular target: Torsin-1A-interacting protein 2 (Homo sapiens) (UniProt Q8NFQ8); test: small molecules binding lysate-expressed LULL1 – cell lysate, human LULL1 lysate, 635/667 nm fluorescence, primary screen (AID 1092); settings: small-molecule microarray, hLULL1 lysate binding, 635 nm fluorescence; higher = more signal;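 further: probe is lysate of COS7 cells overexpressing human LULL1; score merges per-feature 667 nm fluorescence with signal-to-noise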
Chain of Torsin-1A-interacting protein 2 (Homo sapiens) (Q8NFQ8 whole entry, looked up): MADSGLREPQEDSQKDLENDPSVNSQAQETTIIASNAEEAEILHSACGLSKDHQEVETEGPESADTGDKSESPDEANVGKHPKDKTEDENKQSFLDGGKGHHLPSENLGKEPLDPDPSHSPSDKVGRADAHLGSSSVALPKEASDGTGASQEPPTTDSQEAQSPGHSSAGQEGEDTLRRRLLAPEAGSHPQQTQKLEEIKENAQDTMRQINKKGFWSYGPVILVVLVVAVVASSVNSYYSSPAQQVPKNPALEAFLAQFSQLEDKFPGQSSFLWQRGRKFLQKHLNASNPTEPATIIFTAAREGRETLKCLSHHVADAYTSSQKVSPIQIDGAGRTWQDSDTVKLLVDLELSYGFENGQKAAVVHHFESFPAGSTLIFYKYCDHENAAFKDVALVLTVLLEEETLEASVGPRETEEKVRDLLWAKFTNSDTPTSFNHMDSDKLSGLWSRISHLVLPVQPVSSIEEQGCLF

[16] = optical density change of DRC41 E. coli – strain DRC41, OD650, 24 h, E. coli filamentation project, primary screen (AID 1093);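 further: MC1000 strain lacking acrAB efflux and sulA so SOS filamentation is blocked; test concentration not given here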; settings: E. coli DRC41 growth, higher = more signal, called active from +8 up or from −8 down
[17] = probe aLefty2 binding to arrayed compounds – biochemical, biotinylated probe, 635/667 nm fluorescence, primary screen (AID 1094); settings: small-molecule microarray, higher = more signal;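 further: score merges spot fluorescence near 667 nm with spot signal-to-noise ratio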
[18] = tested on: Noggin (protein binding on small-molecule microarray); test: small molecules binding Noggin protein – biochemical, 635/667 nm fluorescence, primary screen (AID 1095); settings: 635 nm fluorescence, higher = more signal;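 further: score merges 667 nm feature fluorescence with signal to noise over triplicate slides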
[19] = molecular target: Neurogenic locus notch homolog protein 3 (Homo sapiens) (UniProt Q9UM47); test: small molecules binding NOTCH3 protein – biochemical, 635/667 nm fluorescence, primary screen (AID 1096); settings: small-molecule microarray, 635 nm fluorescence, higher = more signal
[20] = probe aEGFR binding to arrayed compounds – biochemical, biotinylated probe, 635/667 nm fluorescence, primary screen (AID 1097); settings: small-molecule microarray, higher = more signal;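 further: probe is a biotinylated anti-EGFR antibody binding compounds printed on slides; score combines fluorescence near 667 nm and signal to noise of each spot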

SMILES | composite z-score [1] | composite z-score [2] | composite z-score [3] | composite z-score [4] | composite z-score [5] | composite z-score [6] | composite z-score [7] | z-score [8] | composite z-score [9] | composite z-score [10] | composite z-score [11] | z-score [12] | z-score [13] | z-score [14] | composite z-score [15] | z-score [16] | composite z-score [17] | composite z-score [18] | composite z-score [19] | composite z-score [20]
CCN1C(=O)[C@H]2[C@H]3[C@H](O)[C@H](O)CC(=NO[C@H](C)c4cn([C@@H]5COC[C@H]5O)nn4)[C@@H]3CC[C@H]2C1=O | -0.258 | 0.307 | -0.0853 | 0.307 | 0.0679 | -0.455 | -0.14 | 0.225 (inactive) | 0.0423 | -0.238 | 0.489 | 0.415 (inactive) | 1.01 (inactive) | 1.36 (inactive) | 0.413 | 0.445 (inactive) | -0.129 | -0.127 | 0.0689 | -0.0678
CCOC(=O)CCN1C(=O)[C@H]2[C@@H]3C(=CC[C@H]2C1=O)C(=O)[C@H]1O[C@H]1[C@H]3O | -0.128 | -0.42 | -0.137 | -0.199 | -0.582 | -0.426 | 0.503 | -2.91 (inactive) | -0.481 | -0.137 | -0.571 | 0.151 (inactive) | 0.0483 (inactive) | -0.384 (inactive) | -0.0261 | -0.518 (inactive) | -0.27 | -0.861 | -1.75 | -0.122
CCN1C(=O)[C@H]2[C@H]3[C@H](O)[C@H](O)CC(=NOCC=C(C)CCC=C(C)C)[C@@H]3CC[C@H]2C1=O | -0.524 | 1.36 | -0.146 | 0.483 | 0.2 | -0.0702 | 0.91 | 0.256 (inactive) | 0.774 | -0.0994 | 1.4 | -0.56 (inactive) | -1.86 (inactive) | -1.3 (inactive) | 0.915 | 0.756 (inactive) | -0.0973 | 0.962 | 1.08 | 0.095
COc1ccc(OC[C@H]2CN3[C@@H](CC[C@@H](C)[C@@H]3c3ccc(Br)cc3)C(=O)O2)cc1 | -0.358 | 0.722 | -0.181 | 0.243 | -0.142 | 0.165 | -0.228 | -0.539 (inactive) | -0.115 | -0.109 | 0.591 | -0.313 (inactive) | -0.237 (inactive) | 0.179 (inactive) | 0.184 | -0.915 (inactive) | -0.198 | 0.318 | -0.175 | -0.0082
COC(=O)CC=C1c2ccccc2[C@H](OC)[C@H]1C | -0.033 | -0.113 | -0.0044 | 0.234 | -0.0929 | -0.395 | -0.293 | 0.009 (inactive) | 0.137 | -0.0296 | -0.32 | 0.649 (inactive) | 0.863 (inactive) | 0.387 (inactive) | -0.655 | 0.194 (inactive) | -0.0732 | 0.189 | -0.562 | -0.0657
CCN1C(=O)[C@H]2[C@H]3[C@H](O)[C@H](O)CC(=NNC(=O)OCc4ccccc4)[C@@H]3CC[C@H]2C1=O | 0.18 | -0.287 | -0.153 | 0.0519 | -0.311 | -0.003 | -0.514 | 0.639 (inactive) | 0.302 | -0.249 | -0.738 | -0.0309 (inactive) | -0.277 (inactive) | -0.133 (inactive) | 0.614 | 0.801 (inactive) | -0.044 | -0.0412 | -0.0028 | -0.118
CCOC(=O)[C@H](CC(C)C)NC(=O)CCC1CC(OC(=O)NCc2ccc3c(c2)OCO3)CC2(CCCC(COC(=O)NCCOC)O2)O1 (stereo not given in full) | -0.412 | -0.224 | -0.0785 | 0.197 | 0.805 | -0.0383 | 1.07 | 0.619 (inactive) | 0.0301 | 0.0826 | 0.634 | 0.0162 (inactive) | 0.48 (inactive) | -0.958 (inactive) | 1.71 | -0.172 (inactive) | -0.205 | 0.474 | 0.793 | 0.0953
CCO[C@H](c1cc(OC)cc([N+](=O)[O-])c1OC)[C@H](C)[C@@H](OC)[C@H](C)C=CCC(=O)OC | 0.0456 | 0.32 | -0.0241 | -0.105 | 0.174 | 0.339 | 0.66 | -0.0602 (inactive) | 0.414 | -0.317 | 0.836 | 0.443 (inactive) | -0.463 (inactive) | -0.604 (inactive) | 0.945 | -0.466 (inactive) | 0.0632 | -0.0645 | 1.06 | -0.0069
CC(C)(C)N1C(=O)[C@H]2[C@H]3[C@H](O)[C@H](O)CC(=NNC(=O)OCc4ccccc4)[C@@H]3CC[C@H]2C1=O | -0.387 | 0.376 | -0.136 | 0.64 | 0.447 | -0.0123 | 0.254 | 0.674 (inactive) | 0.278 | -0.161 | 0.561 | -0.668 (inactive) | 0.588 (inactive) | 9.42 (active) | 0.883 | 0.45 (inactive) | -0.0824 | 0.457 | 0.586 | 0.172
CCc1cc2c(nc1CC)CCN(CCC(C)=NOCC[C@@H]1C=C[C@H](OC(C)=O)[C@@H](COC(C)=O)O1)C2 | 0.325 | 1.66 | -0.103 | -0.213 | -0.0544 | -0.0974 | 0.545 | 0.485 (inactive) | 0.851 | 0.0722 | 1.54 | -0.391 (inactive) | 0.591 (inactive) | 0.521 (inactive) | 0.796 | 0.956 (inactive) | 0.251 | 1.21 | 0.546 | 0.0579
